# Measured values reported in PubChem BioAssay AID1159580 (chemical genetic matrix, 2015).
# In all, about 5,500 compounds went through this assay and about 2,000 (36%) were called active. Roughly 18% stayed inconclusive and do not appear here. Some of the results follow. Values without a mark were called inactive. No stated cut-off is given here; in the data, active means normalized growth mostly below about 0.91 (no sharp cut-off); inconclusive means no clear call, values can overlap the other calls; inactive means mostly above about 0.92.
# Assay: chemical genetic growth profiling, strain panel (AID 1159580);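 further: tested at 20 µM; growth read once vehicle control cultures reached saturation at 30 °C; 1 = growth at the plate median or of vehicle wells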
# Details: growth OD
# [1] = S. cerevisiae deletion strains, locus YDL101C, strain DUN1, stronger effect = lower value
# [2] = S. cerevisiae deletion strains, locus YHR030C, strain SLT2, stronger effect = lower value
# [3] = S. cerevisiae deletion strains, locus YNL322C, strain KRE1, stronger effect = lower value
# [4] = S. cerevisiae deletion strains, locus YPL055C, strain LGE1, stronger effect = lower value
compound,measurement,setting,value
CC1=CC(=O)N(c2ccc(OC(F)(F)F)cc2)C1=O,normalized growth,"S. cerevisiae deletion strains, locus YAR019C, strain CDC15, stronger effect = lower value",0.852 (active)
same,normalized growth,"S. cerevisiae deletion strains, locus YBL105C, strain PKC1, stronger effect = lower value",0.873 (active)
same,normalized growth,"S. cerevisiae deletion strains, locus YBR135W, strain CKS1, stronger effect = lower value",0.857 (active)
same,normalized growth,"S. cerevisiae deletion strains, locus YBR136W, strain MEC1, stronger effect = lower value",0.87 (active)
same,normalized growth,"S. cerevisiae deletion strains, locus YBR160W, strain CDC28, stronger effect = lower value",0.873 (active)
same,normalized growth,"S. cerevisiae deletion strains, locus YDL017W, strain CDC7, stronger effect = lower value",0.872 (active)
same,normalized growth,"S. cerevisiae deletion strains, locus YDL028C, strain MPS1, stronger effect = lower value",0.857 (active)
same,normalized growth,[1],0.869 (active)
same,normalized growth,"S. cerevisiae deletion strains, locus YDL108W, strain KIN28, stronger effect = lower value",0.868 (active)
same,normalized growth,"S. cerevisiae deletion strains, locus YDL132W, strain cdc53, stronger effect = lower value",0.847 (active)
same,normalized growth,"S. cerevisiae deletion strains, locus YDL214C, strain PRR2, stronger effect = lower value",0.467 (active)
same,normalized growth,"S. cerevisiae deletion strains, locus YDR052C, strain DBF4, stronger effect = lower value",0.883 (active)
same,normalized growth,"S. cerevisiae deletion strains, locus YDR054C, strain cdc34, stronger effect = lower value",0.853 (active)
same,normalized growth,"S. cerevisiae deletion strains, locus YDR226W, strain ADK1, stronger effect = lower value",0.862 (active)
same,normalized growth,"S. cerevisiae deletion strains, locus YDR477W, strain SNF1, stronger effect = lower value",0.377 (active)
same,normalized growth,"S. cerevisiae deletion strains, locus YER123W, strain YCK3, stronger effect = lower value",0.281 (active)
same,normalized growth,"S. cerevisiae deletion strains, locus YER133W, strain GLC7, stronger effect = lower value",0.339 (active)
same,normalized growth,"S. cerevisiae deletion strains, locus YFL009W, strain cdc4, stronger effect = lower value",0.849 (active)
same,normalized growth,"S. cerevisiae deletion strains, locus YFL029C, strain CAK1, stronger effect = lower value",0.837 (active)
same,normalized growth,"S. cerevisiae deletion strains, locus YFR003C, strain YPI1, stronger effect = lower value",0.878 (active)
same,normalized growth,"S. cerevisiae deletion strains, locus YFR019W, strain FAB1, stronger effect = lower value",0.512 (active)
same,normalized growth,"S. cerevisiae deletion strains, locus YFR028C, strain CDC14, stronger effect = lower value",0.865 (active)
same,normalized growth,"S. cerevisiae deletion strains, locus YGR040W, strain KSS1, stronger effect = lower value",0.384 (active)
same,normalized growth,"S. cerevisiae deletion strains, locus YGR052W, strain FMP48, stronger effect = lower value",0.421 (active)
same,normalized growth,"S. cerevisiae deletion strains, locus YGR092W, strain DBF2, stronger effect = lower value",0.217 (active)
same,normalized growth,[2],0.283 (active)
same,normalized growth,"S. cerevisiae deletion strains, locus YHR079C, strain IRE1, stronger effect = lower value",0.35 (active)
same,normalized growth,"S. cerevisiae deletion strains, locus YHR082C, strain KSP1, stronger effect = lower value",0.316 (active)
same,normalized growth,"S. cerevisiae deletion strains, locus YHR205W, strain SCH9, stronger effect = lower value",0.331 (active)
same,normalized growth,"S. cerevisiae deletion strains, locus YIL147C, strain SLN1, stronger effect = lower value",0.873 (active)
same,normalized growth,"S. cerevisiae deletion strains, locus YJL095W, strain BCK1, stronger effect = lower value",0.302 (active)
same,normalized growth,"S. cerevisiae deletion strains, locus YJL128C, strain PBS2, stronger effect = lower value",0.9
same,normalized growth,"S. cerevisiae deletion strains, locus YJL157C, strain FAR1, stronger effect = lower value",0.487 (active)
same,normalized growth,"S. cerevisiae deletion strains, locus YJR016C, strain ILV3, stronger effect = lower value",0.862 (active)
same,normalized growth,"S. cerevisiae deletion strains, locus YJR066W, strain TOR1 (second series), stronger effect = lower value",0.39 (active)
same,normalized growth,"S. cerevisiae deletion strains, locus YJR066W, strain TOR1, stronger effect = lower value",0.272 (active)
same,normalized growth,"S. cerevisiae deletion strains, locus YKL048C, strain ELM1, stronger effect = lower value",0.556 (active)
same,normalized growth,"S. cerevisiae deletion strains, locus YKL067W, strain YNK1, stronger effect = lower value",0.509 (active)
same,normalized growth,"S. cerevisiae deletion strains, locus YKL101W, strain HSL1, stronger effect = lower value",0.494 (active)
same,normalized growth,"S. cerevisiae deletion strains, locus YKL193C, strain SDS22, stronger effect = lower value",0.863 (active)
same,normalized growth,"S. cerevisiae deletion strains, locus YKL203C, strain TOR2, stronger effect = lower value",0.382 (active)
same,normalized growth,"S. cerevisiae deletion strains, locus YLR113W, strain HOG1, stronger effect = lower value",0.336 (active)
same,normalized growth,"S. cerevisiae deletion strains, locus YLR133W, strain CKI1, stronger effect = lower value",0.531 (active)
same,normalized growth,"S. cerevisiae deletion strains, locus YLR403W, strain SFP1, stronger effect = lower value",0.326 (active)
same,normalized growth,"S. cerevisiae deletion strains, locus YML070W, strain DAK1, stronger effect = lower value",0.401 (active)
same,normalized growth,"S. cerevisiae deletion strains, locus YMR001C, strain CDC5, stronger effect = lower value",0.854 (active)
same,normalized growth,"S. cerevisiae deletion strains, locus YMR205C, strain PFK2 (second series), stronger effect = lower value",0.563 (active)
same,normalized growth,"S. cerevisiae deletion strains, locus YMR277W, strain FCP1, stronger effect = lower value",0.868 (active)
same,normalized growth,"S. cerevisiae deletion strains, locus YNL006W, strain LST8, stronger effect = lower value",0.885 (active)
same,normalized growth,"S. cerevisiae deletion strains, locus YNL020C, strain ARK1, stronger effect = lower value",0.558 (active)
same,normalized growth,"S. cerevisiae deletion strains, locus YNL161W, strain CBK1, stronger effect = lower value",0.865 (active)
same,normalized growth,"S. cerevisiae deletion strains, locus YNL183C, strain NPR1, stronger effect = lower value",0.201 (active)
same,normalized growth,"S. cerevisiae deletion strains, locus YNL207W, strain RIO2, stronger effect = lower value",0.847 (active)
same,normalized growth,"S. cerevisiae deletion strains, locus YNL222W, strain SSU72, stronger effect = lower value",0.864 (active)
same,normalized growth,"S. cerevisiae deletion strains, locus YNL307C, strain MCK1 (second series), stronger effect = lower value",0.413 (active)
same,normalized growth,"S. cerevisiae deletion strains, locus YOL078W, strain AVO1, stronger effect = lower value",0.858 (active)
same,normalized growth,"S. cerevisiae deletion strains, locus YOL136C, strain PFK27, stronger effect = lower value",0.436 (active)
same,normalized growth,"S. cerevisiae deletion strains, locus YOR061W, strain CKA2, stronger effect = lower value",0.576 (active)
same,normalized growth,"S. cerevisiae deletion strains, locus YOR119C, strain RIO1, stronger effect = lower value",0.384 (active)
same,normalized growth,"S. cerevisiae deletion strains, locus YOR231W, strain MKK1, stronger effect = lower value",0.4 (active)
same,normalized growth,"S. cerevisiae deletion strains, locus YOR329C, strain SCD5, stronger effect = lower value",0.869 (active)
same,normalized growth,"S. cerevisiae deletion strains, locus YPL031C, strain PHO85, stronger effect = lower value",0.311 (active)
same,normalized growth,"S. cerevisiae deletion strains, locus YPL153C, strain RAD53, stronger effect = lower value",0.372 (active)
same,normalized growth,"S. cerevisiae deletion strains, locus YPL204W, strain HRR25, stronger effect = lower value",0.391 (active)
same,normalized growth,"S. cerevisiae deletion strains, locus YPL209C, strain IPL1, stronger effect = lower value",0.862 (active)
same,normalized growth,"S. cerevisiae deletion strains, locus YPL256C, strain CLN2, stronger effect = lower value",0.33 (active)
same,normalized growth,"S. cerevisiae deletion strains, locus YPR025C, strain CCL1, stronger effect = lower value",0.855 (active)
same,normalized growth,"S. cerevisiae deletion strains, locus YPR106W, strain ISR1, stronger effect = lower value",0.901
same,normalized growth,"S. cerevisiae deletion strains, locus YPR111W, strain DBF20, stronger effect = lower value",0.907
same,normalized growth,"S. cerevisiae deletion strains, strain NNK1, stronger effect = lower value",0.893
same,normalized growth,"S. cerevisiae deletion strains, strain TSCII, stronger effect = lower value",0.859 (active)
CC(=O)c1ccc(N2C(=O)CSCC2=O)cc1,normalized growth,"S. cerevisiae deletion strains, locus YAL013W, strain DEP1, stronger effect = lower value",0.999
same,normalized growth,"S. cerevisiae deletion strains, locus YBR229C, strain ROT2, stronger effect = lower value",0.999
same,normalized growth,[1],1.01
same,normalized growth,"S. cerevisiae deletion strains, locus YDL134C, strain PPH21, stronger effect = lower value",0.977
same,normalized growth,"S. cerevisiae deletion strains, locus YDR150W, strain NUM1, stronger effect = lower value",0.984
same,normalized growth,"S. cerevisiae deletion strains, locus YEL061C, strain CIN8, stronger effect = lower value",1.02
same,normalized growth,"S. cerevisiae deletion strains, locus YGR078C, strain PAC10, stronger effect = lower value",1
same,normalized growth,"S. cerevisiae deletion strains, locus YGR229C, strain SMI1, stronger effect = lower value",0.972
same,normalized growth,[2],1.02
same,normalized growth,"S. cerevisiae deletion strains, locus YHR087W, strain rtc3, stronger effect = lower value",1
same,normalized growth,"S. cerevisiae deletion strains, locus YJR043C, strain POL32, stronger effect = lower value",0.991
same,normalized growth,"S. cerevisiae deletion strains, locus YJR075W, strain HOC1, stronger effect = lower value",1.02
same,normalized growth,"S. cerevisiae deletion strains, locus YLR039C, strain RIC1, stronger effect = lower value",0.962
same,normalized growth,"S. cerevisiae deletion strains, locus YLR058C, strain SHM2 (second series), stronger effect = lower value",0.999
same,normalized growth,"S. cerevisiae deletion strains, locus YLR085C, strain ARP6, stronger effect = lower value",1.04
same,normalized growth,"S. cerevisiae deletion strains, locus YLR262C, strain YPT6, stronger effect = lower value",0.912
same,normalized growth,"S. cerevisiae deletion strains, locus YML094W, strain GIM5, stronger effect = lower value",1.03
same,normalized growth,"S. cerevisiae deletion strains, locus YMR219W, strain ESC1, stronger effect = lower value",0.994
same,normalized growth,"S. cerevisiae deletion strains, locus YMR263W, strain SAP30, stronger effect = lower value",0.999
same,normalized growth,"S. cerevisiae deletion strains, locus YMR307W, strain GAS1, stronger effect = lower value",1.11
same,normalized growth,"S. cerevisiae deletion strains, locus YNL153C, strain GIM3, stronger effect = lower value",1.01
same,normalized growth,"S. cerevisiae deletion strains, locus YNL298W, strain CLA4 (second series), stronger effect = lower value",0.992
same,normalized growth,[3],0.988
same,normalized growth,"S. cerevisiae deletion strains, locus YNR030W, strain Alg12, stronger effect = lower value",0.996
same,normalized growth,[4],1.02
same,normalized growth,"S. cerevisiae deletion strains, locus YPL241C, strain CIN2, stronger effect = lower value",0.983
same,normalized growth,"S. cerevisiae deletion strains, locus YPR135W, strain CTF4, stronger effect = lower value",0.99
same,normalized growth,"S. cerevisiae strains, strain wild type, stronger effect = lower value",0.97
CC(O)C(C)OC(=O)[C@@H]1C[C@@H]2c3cccc4c3c(cn4C(C)C)C[C@H]2N(C)C1 (some centres undefined),normalized growth,"S. cerevisiae deletion strains, locus YAL040C, strain CLN3, stronger effect = lower value",0.977
same,normalized growth,"S. cerevisiae deletion strains, locus YCL061C, strain MRC1 (second series), stronger effect = lower value",0.98
same,normalized growth,"S. cerevisiae deletion strains, locus YDR363W, strain ESC2, stronger effect = lower value",0.996
same,normalized growth,"S. cerevisiae deletion strains, locus YER002W, strain NOP16, stronger effect = lower value",1
same,normalized growth,"S. cerevisiae deletion strains, locus YNL175C, strain NOP13, stronger effect = lower value",1
same,normalized growth,"S. cerevisiae deletion strains, locus YNL197C, strain WHI3, stronger effect = lower value",0.991
same,normalized growth,"S. cerevisiae deletion strains, locus YNL224C, strain SQS1, stronger effect = lower value",1.01
same,normalized growth,[3],0.973
same,normalized growth,"S. cerevisiae deletion strains, locus YOR083W, strain WHI5 (second series), stronger effect = lower value",0.99
same,normalized growth,[4],1
